PMC5700166
Where a chain is given by its changes, count along the chain named.

What was measured:
Assay in all cases: protein-binding microarray (PBM); PBM: ~300 nM protein, 6 mM HEPES pH 7.8, 80 mM KCl, 0.5 mM EDTA, 0.5 mM EGTA, 6% glycerol, 35 ng/ul poly-dIdC, 1% milk, 1 h, room temperature; Ap Aiptasia and Nv Nematostella (sea anemones) / Co Capsaspora / Aq Amphimedon (sponge) / Dm Drosophila / Hu human; RHD is the Rel homology domain; high values mean tight binding
Details in all cases: dsDNA, one strand shown
GST-Ap-NF-kB RHD = target: T1, GST-Ap-NF-kB RHD (Exaiptasia pallida (Aiptasia), UniProt A0A913YAJ5 2-422)
T1 sequence: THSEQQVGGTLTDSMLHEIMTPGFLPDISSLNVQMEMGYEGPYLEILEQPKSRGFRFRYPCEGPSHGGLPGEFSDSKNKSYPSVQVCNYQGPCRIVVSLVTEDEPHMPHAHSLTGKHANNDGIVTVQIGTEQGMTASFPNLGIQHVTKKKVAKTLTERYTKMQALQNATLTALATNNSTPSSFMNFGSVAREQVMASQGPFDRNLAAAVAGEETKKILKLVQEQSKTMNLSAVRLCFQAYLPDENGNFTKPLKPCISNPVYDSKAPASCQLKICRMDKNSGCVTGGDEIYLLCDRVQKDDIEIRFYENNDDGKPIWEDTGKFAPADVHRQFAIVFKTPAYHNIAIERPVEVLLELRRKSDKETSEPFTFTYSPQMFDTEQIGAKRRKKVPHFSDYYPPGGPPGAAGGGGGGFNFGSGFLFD

[1] = target: T2, GST-Nv-NF-kB (Cys allele) (Nematostella vectensis, UniProt E5G601 2-411)
T2 sequence: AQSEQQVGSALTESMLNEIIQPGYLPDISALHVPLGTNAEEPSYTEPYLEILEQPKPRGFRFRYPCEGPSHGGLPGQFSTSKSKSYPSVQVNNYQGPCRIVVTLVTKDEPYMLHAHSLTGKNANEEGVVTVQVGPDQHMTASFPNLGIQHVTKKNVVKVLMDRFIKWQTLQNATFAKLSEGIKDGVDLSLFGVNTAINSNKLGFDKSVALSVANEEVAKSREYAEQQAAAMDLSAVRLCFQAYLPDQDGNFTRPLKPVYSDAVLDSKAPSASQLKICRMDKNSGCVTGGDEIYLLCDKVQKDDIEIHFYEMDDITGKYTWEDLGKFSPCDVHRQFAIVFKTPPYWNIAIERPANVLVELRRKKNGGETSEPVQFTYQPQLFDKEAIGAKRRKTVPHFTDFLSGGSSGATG

[2] = target: T3, GST-Nv-NF-kB (Ser allele) (Nematostella vectensis, UniProt A7UNT2 2-411)
T3 sequence: T2 sequence with Q21R, C66S, S207N, E215Q, V217A, E225K, A268E, D399E

GST-Co-NF-kB = target: T4, GST-Co-NF-kB (Capsaspora owczarzaki, UniProt F1ARL5 200-546)
T4 sequence: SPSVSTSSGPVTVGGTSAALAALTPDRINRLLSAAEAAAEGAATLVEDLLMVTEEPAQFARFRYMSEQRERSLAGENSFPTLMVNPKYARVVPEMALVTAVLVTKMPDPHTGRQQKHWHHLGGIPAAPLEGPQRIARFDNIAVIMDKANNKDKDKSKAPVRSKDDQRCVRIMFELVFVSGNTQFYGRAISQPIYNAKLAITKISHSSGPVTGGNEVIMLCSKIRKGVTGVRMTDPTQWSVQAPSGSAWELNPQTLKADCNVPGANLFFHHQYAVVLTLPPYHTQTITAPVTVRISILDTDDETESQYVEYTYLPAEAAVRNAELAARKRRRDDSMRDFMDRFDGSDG

GST-Dm-Relish = target: T5, GST-Dm-Relish (Drosophila melanogaster, UniProt Q94527 99-473)
T5 sequence: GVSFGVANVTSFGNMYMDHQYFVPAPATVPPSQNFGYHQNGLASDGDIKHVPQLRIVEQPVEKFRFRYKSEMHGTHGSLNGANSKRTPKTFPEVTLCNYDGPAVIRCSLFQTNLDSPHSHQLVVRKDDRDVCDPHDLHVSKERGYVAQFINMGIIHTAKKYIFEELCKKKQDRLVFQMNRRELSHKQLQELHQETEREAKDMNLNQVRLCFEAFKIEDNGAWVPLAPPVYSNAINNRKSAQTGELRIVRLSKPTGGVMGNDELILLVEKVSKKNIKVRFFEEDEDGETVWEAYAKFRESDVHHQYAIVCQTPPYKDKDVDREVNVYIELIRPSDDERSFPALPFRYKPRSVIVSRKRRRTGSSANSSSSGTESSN

GST-Aq-NF-kB = target: T6, GST-Aq-NF-kB (Amphimedon queenslandica, UniProt A9Y5G7 2-389)
T6 sequence: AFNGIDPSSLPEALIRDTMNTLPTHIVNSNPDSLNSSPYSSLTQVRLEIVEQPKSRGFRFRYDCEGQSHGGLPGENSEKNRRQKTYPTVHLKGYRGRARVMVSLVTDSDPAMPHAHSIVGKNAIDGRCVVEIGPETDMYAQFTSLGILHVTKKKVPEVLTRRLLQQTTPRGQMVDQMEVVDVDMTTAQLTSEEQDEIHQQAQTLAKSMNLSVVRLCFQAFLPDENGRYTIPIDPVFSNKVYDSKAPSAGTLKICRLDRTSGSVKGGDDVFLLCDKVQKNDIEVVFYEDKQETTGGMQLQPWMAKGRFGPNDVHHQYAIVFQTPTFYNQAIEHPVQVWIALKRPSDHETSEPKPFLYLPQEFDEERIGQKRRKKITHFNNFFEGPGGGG

GST-Hu-p50 = GST-Hu-p50 (Homo sapiens, UniProt P19838 7-356)
GST-Hu-p50, sequence (P19838 7-356): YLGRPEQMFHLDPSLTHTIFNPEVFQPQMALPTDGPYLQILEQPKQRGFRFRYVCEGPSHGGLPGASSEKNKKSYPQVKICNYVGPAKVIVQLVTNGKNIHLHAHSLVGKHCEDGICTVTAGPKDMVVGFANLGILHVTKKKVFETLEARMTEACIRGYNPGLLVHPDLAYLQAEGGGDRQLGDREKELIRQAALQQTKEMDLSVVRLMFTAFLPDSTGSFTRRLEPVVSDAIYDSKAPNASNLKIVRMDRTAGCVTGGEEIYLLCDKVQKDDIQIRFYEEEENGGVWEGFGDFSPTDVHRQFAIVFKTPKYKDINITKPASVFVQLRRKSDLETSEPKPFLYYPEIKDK

## CCGATTAACATCAAATATCCCCCTGATGTTAATCGGGTCTTGATTCGCTTGACGCTGCTG
GST-Ap-NF-kB RHD
  binding signal: 8.79 z-score
[1]
  binding signal: 8.51 z-score
[2]
  binding signal: 8.83 z-score
GST-Co-NF-kB
  binding signal: 8.39 z-score
GST-Dm-Relish
  binding signal: 7.63 z-score
GST-Aq-NF-kB
  binding signal: 6.9 z-score
GST-Hu-p50
  binding signal: 6.58 z-score

## CCGATTAACATCAGGGGGGTGAATGATGTTAATCGGGTCTTGATTCGCTTGACGCTGCTG
GST-Ap-NF-kB RHD
  binding signal: 3.76 z-score
[1]
  binding signal: 4.08 z-score
[2]
  binding signal: 4.43 z-score
GST-Co-NF-kB
  binding signal: 5.24 z-score
GST-Dm-Relish
  binding signal: 4.14 z-score
GST-Aq-NF-kB
  binding signal: 4.32 z-score
GST-Hu-p50
  binding signal: 4.12 z-score

## CCGATTAACATCACGAATTCCCCTGATGTTAATCGGGTCTTGATTCGCTTGACGCTGCTG
GST-Ap-NF-kB RHD
  binding signal: 8.93 z-score
[1]
  binding signal: 10.1 z-score
[2]
  binding signal: 10.9 z-score
GST-Co-NF-kB
  binding signal: 7.11 z-score
GST-Dm-Relish
  binding signal: 6.96 z-score
GST-Aq-NF-kB
  binding signal: 6.73 z-score
GST-Hu-p50
  binding signal: 6.95 z-score

## CCGATTAACATCAGGGAGTACCCTGATGTTAATCGGGTCTTGATTCGCTTGACGCTGCTG
GST-Ap-NF-kB RHD
  binding signal: 5.7 z-score
[1]
  binding signal: 4.14 z-score
[2]
  binding signal: 3.49 z-score
GST-Co-NF-kB
  binding signal: 1.84 z-score
GST-Dm-Relish
  binding signal: 8.1 z-score
GST-Aq-NF-kB
  binding signal: 6.66 z-score
GST-Hu-p50
  binding signal: 3.38 z-score

## CCGATTAACATCAGGGAGTTTTATGATGTTAATCGGGTCTTGATTCGCTTGACGCTGCTG
GST-Ap-NF-kB RHD
  binding signal: 5.33 z-score
[1]
  binding signal: 7.35 z-score
[2]
  binding signal: 6.78 z-score
GST-Co-NF-kB
  binding signal: 2.72 z-score
GST-Dm-Relish
  binding signal: 5.65 z-score
GST-Aq-NF-kB
  binding signal: 6.93 z-score
GST-Hu-p50
  binding signal: 5.8 z-score

## CCGATTAACATCAGAAAACCCCATGATGTTAATCGGGTCTTGATTCGCTTGACGCTGCTG
GST-Ap-NF-kB RHD
  binding signal: 6.36 z-score
[1]
  binding signal: 5.53 z-score
[2]
  binding signal: 4.86 z-score
GST-Co-NF-kB
  binding signal: 1.75 z-score
GST-Dm-Relish
  binding signal: 8.35 z-score
GST-Aq-NF-kB
  binding signal: 5.03 z-score
GST-Hu-p50
  binding signal: 5.88 z-score

## CCGATTAACATCAGGGGAAGTACTGATGTTAATCGGGTCTTGATTCGCTTGACGCTGCTG
GST-Ap-NF-kB RHD
  binding signal: 7.14 z-score
[1]
  binding signal: 8.22 z-score
[2]
  binding signal: 9.13 z-score
GST-Co-NF-kB
  binding signal: 5.32 z-score
GST-Dm-Relish
  binding signal: 10.7 z-score
GST-Aq-NF-kB
  binding signal: 7.89 z-score
GST-Hu-p50
  binding signal: 6.9 z-score

## CCGATTAACATCAGGGGATATTATGATGTTAATCGGGTCTTGATTCGCTTGACGCTGCTG
GST-Ap-NF-kB RHD
  binding signal: 7.99 z-score
[1]
  binding signal: 7.96 z-score
[2]
  binding signal: 9.17 z-score
GST-Co-NF-kB
  binding signal: 4.65 z-score
GST-Dm-Relish
  binding signal: 6.28 z-score
GST-Aq-NF-kB
  binding signal: 6.34 z-score
GST-Hu-p50
  binding signal: 6.06 z-score

## CCGATTAACATCAGGGGGGGCTATGATGTTAATCGGGTCTTGATTCGCTTGACGCTGCTG
GST-Ap-NF-kB RHD
  binding signal: 4.3 z-score
[1]
  binding signal: 3.34 z-score
[2]
  binding signal: 3.58 z-score
GST-Co-NF-kB
  binding signal: 5.06 z-score
GST-Dm-Relish
  binding signal: 4.12 z-score
GST-Aq-NF-kB
  binding signal: 4.07 z-score
GST-Hu-p50
  binding signal: 4.09 z-score

## CCGATTAACATCAGGGCCTCCCCTGATGTTAATCGGGTCTTGATTCGCTTGACGCTGCTG
GST-Ap-NF-kB RHD
  binding signal: 6.07 z-score
[1]
  binding signal: 4.43 z-score
[2]
  binding signal: 3.22 z-score
GST-Co-NF-kB
  binding signal: 2.08 z-score
GST-Dm-Relish
  binding signal: 7.13 z-score
GST-Aq-NF-kB
  binding signal: 6.75 z-score
GST-Hu-p50
  binding signal: 3.91 z-score

## CCGATTAACATCAAATGTTCCCCTGATGTTAATCGGGTCTTGATTCGCTTGACGCTGCTG
GST-Ap-NF-kB RHD
  binding signal: 5.58 z-score
[1]
  binding signal: 6.77 z-score
[2]
  binding signal: 7.62 z-score
GST-Co-NF-kB
  binding signal: 9.87 z-score
GST-Dm-Relish
  binding signal: 5.59 z-score
GST-Aq-NF-kB
  binding signal: 6.21 z-score
GST-Hu-p50
  binding signal: 4.41 z-score

## CCGATTAACATCAAAATTACCCCTGATGTTAATCGGGTCTTGATTCGCTTGACGCTGCTG
GST-Ap-NF-kB RHD
  binding signal: 4.94 z-score
[1]
  binding signal: 6.27 z-score
[2]
  binding signal: 7.21 z-score
GST-Co-NF-kB
  binding signal: 7.33 z-score
GST-Dm-Relish
  binding signal: 5.24 z-score
GST-Aq-NF-kB
  binding signal: 6.34 z-score
GST-Hu-p50
  binding signal: 5.3 z-score
